The text below walks through data of PubChem BioAssay (NCI).

Some test systems named below: SR leukemia; RPMI-8226 leukemia; OVCAR-8 ovarian; OVCAR-5 ovarian; OVCAR-4 ovarian; SK-OV-3 ovarian; IGROV1 ovarian; OVCAR-3 ovarian; HS 578T breast; NCI/ADR-RES ovarian.
Common to all, as to assay: NCI-60 one-dose screen, 48 h (100 = growth as untreated, 0 = no growth, -100 = all killed)
Common to all, as to conditions: 10 µM unless noted

This is part of a sample that, as a whole, favours compounds with a hit. Of some 83,000 tested, about 20% had one in any assay.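 Growth was measured after 48 h exposure to one concentration of compound in 96-well plates. Values under 10 count as active.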 Values without a mark were called inactive. Activity calls are given as the source filed them.

As to `COc1ccc(OC)c(-c2c(C#N)c(-c3cccs3)nc3c2c(-c2ccccc2)nn3-c2ccccc2)c1`, the growth with SR leukemia was 106%; in the test with RPMI-8226 leukemia, 106%; in the test on OVCAR-8 ovarian, 101%; in the test with OVCAR-5 ovarian, 103%; in the test on OVCAR-4 ovarian, 111%; with SK-OV-3 ovarian it was 93.2%. The growth in the test on IGROV1 ovarian was 99.2%; in the test on OVCAR-3 ovarian, 114%; in the test with HS 578T breast, 87.7%; with NCI/ADR-RES ovarian it was 107%.

Turning to `C=C1C(=O)O[C@H]2[C@H]1CC/C(COC(=O)CSCCSCC(=O)OC/C1=C/CC[C@@]3(C)O[C@H]3[C@H]3OC(=O)C(=C)[C@@H]3CC1)=C\CC[C@@]1(C)O[C@@H]21`, the growth in the test with SR leukemia is -22.6% (active); in the test with RPMI-8226 leukemia, -29.7% (active); with OVCAR-8 ovarian it was 4.46% (active); with OVCAR-5 ovarian, 21.8%; in the test on OVCAR-4 ovarian, 40.4%; with SK-OV-3 ovarian, 89.3%. Moreover, the growth in the test on IGROV1 ovarian is -9.6% (active); in the test on OVCAR-3 ovarian, -12.1% (active); with HS 578T breast, 32.6%; with NCI/ADR-RES ovarian, 59.5%.

With `CC12CCC3c4ccccc4CCC3(CO1)C2` (stereo not given), the growth with SR leukemia is 99.1%; in the test on RPMI-8226 leukemia, 97.1%; in the test on OVCAR-8 ovarian, 103%; with OVCAR-5 ovarian, 96.3%; in the test with OVCAR-4 ovarian, 108%; with SK-OV-3 ovarian it was 98.3%. The growth in the test with IGROV1 ovarian is 121%; in the test with OVCAR-3 ovarian, 115%; with HS 578T breast it was 93.5%; with NCI/ADR-RES ovarian, 106%.

Regarding `COC(=O)CNC(=O)[C@H](Cc1ccccc1)NCc1ccncc1`, the growth in the test on SR leukemia is 97%; with RPMI-8226 leukemia it was 91%; in the test on OVCAR-8 ovarian, 98.3%; in the test on OVCAR-5 ovarian, 105%; in the test with OVCAR-4 ovarian it was 107%; with SK-OV-3 ovarian, 80.7%. Also, the growth in the test with IGROV1 ovarian is 104%; in the test on OVCAR-3 ovarian, 113%; in the test on HS 578T breast it was 106%; in the test with NCI/ADR-RES ovarian it was 103%.

For `Fc1cccc(CNc2c3ccccc3nc3ccccc23)c1F`, the growth in the test with SR leukemia was 38.2%; in the test with RPMI-8226 leukemia it was 52.9%; in the test on OVCAR-8 ovarian, 50.8%; in the test on OVCAR-5 ovarian, 73.3%; in the test on OVCAR-4 ovarian it was 49.9%; in the test on SK-OV-3 ovarian, 75.8%. The growth in the test with IGROV1 ovarian was 52.7%; in the test with OVCAR-3 ovarian it was 86.1%; in the test on HS 578T breast it was 87%; in the test with NCI/ADR-RES ovarian, 48.5%.

In the case of `N#Cc1nc(-c2ccccc2)oc1S(=O)(=O)N1CCOCC1`, the growth is 1.09% (active) in the test with SR leukemia; 76.5% with RPMI-8226 leukemia; 59.8% in the test on OVCAR-8 ovarian; 103% in the test on OVCAR-5 ovarian; 84.2% in the test with OVCAR-4 ovarian; 103% in the test on SK-OV-3 ovarian. Further, the growth with IGROV1 ovarian was 88.5%; with OVCAR-3 ovarian, 15%; in the test on HS 578T breast, 107%; with NCI/ADR-RES ovarian, 98.7%.

In the case of `Cc1ccc(-c2nn(-c3ccccc3)cc2C=C2C(=O)ON=C2C(C)C)cc1`, the growth with SR leukemia is -23.5% (active); in the test with RPMI-8226 leukemia, -23.1% (active); in the test with OVCAR-8 ovarian it was 59.7%; in the test on OVCAR-5 ovarian it was 104%; in the test on OVCAR-4 ovarian, 85.4%; in the test on SK-OV-3 ovarian it was 110%. Besides, the growth in the test on IGROV1 ovarian was 54.7%; with OVCAR-3 ovarian, 87.7%; in the test with HS 578T breast it was 56.4%; in the test with NCI/ADR-RES ovarian it was 96.4%.

With `Cc1cc2c([nH]1)CSc1cc(S(=O)(=O)c3ccccc3)c(=O)[nH]c1-2`, the growth in the test with SR leukemia was 12.8% [100 µM]; in the test with RPMI-8226 leukemia, 21.3% [100 µM]; in the test with OVCAR-8 ovarian, 24.3% [100 µM]; in the test on OVCAR-5 ovarian, 69.9% [100 µM]; in the test with OVCAR-4 ovarian, 43.1% [100 µM]; in the test on SK-OV-3 ovarian, 22% [100 µM]. Also, the growth in the test with IGROV1 ovarian is 42.6% [100 µM]; with OVCAR-3 ovarian, -15.6% [100 µM] (active); in the test with HS 578T breast it was 47.5% [100 µM]; in the test with NCI/ADR-RES ovarian it was 15.7% [100 µM].

For `O=C1NC(=O)c2c1c1c3ccccc3ccc1c1[nH]c3ccc(Br)cc3c21`, the growth in the test with SR leukemia is 11.4%; in the test with RPMI-8226 leukemia, -19.9% (active); in the test on OVCAR-8 ovarian it was 14.7%; in the test with OVCAR-5 ovarian it was 29.7%; in the test with OVCAR-4 ovarian it was 10.3%; in the test on SK-OV-3 ovarian it was 31%. In addition, the growth in the test on IGROV1 ovarian is 14.4%; with OVCAR-3 ovarian it was 8.73% (active); with HS 578T breast it was 78.4%; in the test on NCI/ADR-RES ovarian, 3.52% (active).

As to `COc1ccc2nc(NC(=O)CSc3nnc4n3S(=O)(=O)c3ccccc3N4C)sc2c1`, the growth is 65.1% in the test with SR leukemia; 74.1% with RPMI-8226 leukemia; 84.6% in the test with OVCAR-8 ovarian; 97.5% in the test with OVCAR-5 ovarian; 107% in the test on OVCAR-4 ovarian; 136% in the test on SK-OV-3 ovarian. For the same molecule, the growth was 12.9% in the test on IGROV1 ovarian, 112% in the test with OVCAR-3 ovarian, 89.8% in the test on HS 578T breast and 98.5% with NCI/ADR-RES ovarian.

`O=C(Nc1nn(-c2ccc(Cl)cc2Cl)nc1-c1ccccc1)c1ccccc1`: the growth in the test on SR leukemia was 46%; in the test on RPMI-8226 leukemia it was 75.7%; in the test on OVCAR-8 ovarian, 103%; with OVCAR-5 ovarian, 92%; in the test with OVCAR-4 ovarian it was 106%; with SK-OV-3 ovarian, 117%. Further, the growth in the test with IGROV1 ovarian was 95%; in the test on OVCAR-3 ovarian, 90.7%; in the test on HS 578T breast it was 105%; in the test on NCI/ADR-RES ovarian, 106%.

As to `CC(O)c1cnc(/C=C2\SC(=S)N(Cc3ccccc3)C2=O)s1` (stereo not given), the growth in the test on SR leukemia is 32%; with RPMI-8226 leukemia, 4.74% (active); with OVCAR-8 ovarian, 52.1%; with OVCAR-5 ovarian, 90.1%; in the test on OVCAR-4 ovarian, 101%; in the test with SK-OV-3 ovarian, 95.7%. Moreover, the growth is 94% in the test with IGROV1 ovarian, 53.2% in the test on OVCAR-3 ovarian, 95.3% with HS 578T breast and 92.7% in the test with NCI/ADR-RES ovarian.

Consider `CC(=O)N(N=Nc1ccccc1)c1cccc2ccccc12`, for which the growth in the test on SR leukemia is 74.1%; with RPMI-8226 leukemia it was 102%; in the test on OVCAR-8 ovarian, 84.1%; in the test with OVCAR-5 ovarian, 75.8%; in the test on OVCAR-4 ovarian, 94.5%; in the test with SK-OV-3 ovarian, 82.7%. Also, the growth in the test on IGROV1 ovarian is 62.9%; with OVCAR-3 ovarian it was 125%; with HS 578T breast it was 101%; with NCI/ADR-RES ovarian, 78.5%.
